Data from ChEMBL document CHEMBL3988442, “University of Dundee, Small-Polar-MMV Screening Library” (2021).

Each compound was assayed against AMP-activated protein kinase, AMPK (Homo sapiens) (UniProt P54646+O43741+P54619+Q9UGJ0+Q9Y478+Q13131+Q9UGI9) (assay: AMP-dependent Kinase enzyme assay. An in vitro enzyme assay that detects ADP turnover that is directly proportional to AMPK activity. This uses naive AMPK that is activated during the assay with MK-8722). Details: 30 µM.
Format: functional
Design: scale not given: direction of the effect not stated beside the values

SMILES | Percent Effect [%]
Cn1cc(CN2CCC(c3ncc(Cl)cc3S(C)(=O)=O)CC2)cn1 | 9.1
Cc1nsc(C(=O)NCCc2ccc(F)cc2)n1 | -2.41
CN1CCN(c2ccc(F)cc2NC(=O)NCCn2ccnc2)CC1 | 12.1
Cc1cc(CNC(=O)NCCCC(=O)N2CCc3ccccc32)no1 | -2.98
O=C(CCn1ccnc1)N1CC[C@H](Oc2ccc(F)cc2)[C@@H](O)CC1 | 20.9
CCn1nc(C)c(C(=O)N2C[C@@H](CN(C)CCOC)[C@@H](CO)C2)c1C | -7.64
COCC(O)CNC(=O)c1cc(COc2ccc3c(c2)CCCC3)on1 (stereo not given) | -0.134
Cc1cn[nH]c1C1COCCN1Cc1ccsc1 (stereo not given) | 14.3
Cc1cc(C)n(CCCN(C)c2cc(C3CC3)ncn2)n1 | 6.65
Cc1ncc(C(=O)NCCOc2ccccc2F)c(C)n1 | -16.7
O=C(c1c(F)cccc1F)N1CCC[C@@H]1Cn1c(=O)oc2ccccc21 | 23.1
O=C(CNc1ccc(OC2CCOC2)cc1)NCc1cccs1 (stereo not given) | 9.41
Cc1cc(NC(=O)C(C)NCCn2cccn2)no1 (stereo not given) | -0.416
CCN(CC)C(=O)CS(=O)(=O)c1cc(OC)c(OC)cc1C | 3.6
NC(=O)COc1ccc(CN2CCC(O)(CN3CCCCC3)C2)cc1Cl (stereo not given) | 2.63
CN1CCC(Nc2ccc(Cl)cc2OCC(F)(F)F)C1=O (stereo not given) | -3.53
Cc1nc(CN2CCOCC2c2[nH]ncc2C)cs1 (stereo not given) | 12.1
O=C(Nc1ccc(Br)cc1F)c1ccc(N2CCCCC2)nn1 | 1.92
Cc1ccc(N2CCCC(N(C)c3nn4cc(C)nc4s3)C2)nn1 (stereo not given) | 33
Cc1noc(C)c1-c1n[nH]c2c1CN(S(=O)(=O)c1cccs1)CC2 | 2.21

SMILES | Percent Effect [%]
CCc1nc2n(n1)CC(NCc1nc3ccccc3o1)CC2 (stereo not given) | 2.97
Cc1nc2cc(-c3nccn3C)nn2c(N2CCC(O)CC2)c1C | 20.2
O=C(c1cnco1)N1CCC(Cc2cccc3ncccc23)CC1 | 5.42
CCOc1ccc(NC(=O)NCCS(=O)(=O)CC)cc1C | -0.616
Cc1cccc(COc2ccc(C(C)N)cc2)c1 (stereo not given) | -5.16
O=C(O)CC(CC(=O)N(Cc1ccsc1)C1CC1)c1cccs1 (stereo not given) | -2.55
Cn1ncnc1NCc1ccc(F)cc1 | -10.9
COC(=O)N1CCCCC1C(=O)N1CCN(c2ncccc2C)CC1 (stereo not given) | -4.85
COc1ccnc(CNc2nc(C)nc3ccsc23)c1 | -0.808
O=C(NCc1cccnc1N1CCCC(O)C1)c1ccc2[nH]nnc2c1 (stereo not given) | -3.08
Cc1noc(C)c1C(=O)N1CCC(n2cccn2)CC1 | -9.16
CSc1ccc(C)c(C(=O)Nc2c(C(N)=O)n[nH]c2C)c1 | 3.27
Nc1nc2c(c(NCc3nccs3)n1)CCN(CC1CCCC1)CC2 | 1.23
Cc1cc(C(=O)Nc2ccc(OCCN3CCN(C)CC3)cc2)[nH]n1 | 14.7
Cn1ncc2c(NC3CCSC3)nc(-c3ccncc3)nc21 (stereo not given) | 9.02
Cc1ccc(CNc2ccn(CCC(N)=O)n2)c(Br)c1 | 1.48
COC(=O)c1ccc2c(c1)CCCN2S(=O)(=O)c1cn(C)c(C)n1 | -5.88
CCC(C)Oc1ccc(CNCCNS(C)(=O)=O)cc1Cl (stereo not given) | 5
Cc1ccc(-c2cc(C(=O)NCC3CCOC3)n[nH]2)s1 (stereo not given) | -4.75
Cn1cc(CC(=O)N2CCCC(c3cc(C(F)(F)F)[nH]n3)C2)cn1 (stereo not given) | -6.59
